# Data as given in PMC11006913.
# What was measured:
# Assay in all cases: PBM; 200 nM protein, PBS
# Settings in all cases: dsDNA, one strand shown
# HESX1 [1] = molecular target: HESX1 (Homo sapiens, UniProt Q9UBX0 95-180, R165K)
# ALX4 [2] = molecular target: ALX4 (Homo sapiens, UniProt Q9H161 200-286)
# ALX4 [3] = molecular target: ALX4 (Homo sapiens, UniProt Q9H161 200-286, Q225E)
# HESX1 [4] = molecular target: HESX1 (Homo sapiens, UniProt Q9UBX0 95-180)
# HESX1 [5] = molecular target: HESX1 (Homo sapiens, UniProt Q9UBX0 95-180, R109Q)
# HESX1 [6] = molecular target: HESX1 (Homo sapiens, UniProt Q9UBX0 95-180, P111T)
# HESX1 [7] = molecular target: HESX1 (Homo sapiens, UniProt Q9UBX0 95-180, F115L)
# PRRX1 [8] = molecular target: PRRX1 (Homo sapiens, UniProt P54821 80-166, F113S)
# ALX1 [9] = molecular target: ALX1 (Homo sapiens, UniProt Q15699 118-204, L144V)
# ALX1 [10] = molecular target: ALX1 (Homo sapiens, UniProt Q15699 118-204, L144R)
# ALX1 [11] = molecular target: ALX1 (Homo sapiens, UniProt Q15699 118-204)
# PRRX1 [12] = molecular target: PRRX1 (Homo sapiens, UniProt P54821 80-166)
# PROP1 [13] = molecular target: PROP1 (Homo sapiens, UniProt O75360 56-141)
# PROP1 [14] = molecular target: PROP1 (Homo sapiens, UniProt O75360 56-141, R99H)
# PROP1 [15] = molecular target: PROP1 (Homo sapiens, UniProt O75360 56-141, F88S)
# MSX2 [16] = molecular target: MSX2 (Homo sapiens, UniProt P35548 130-214, R199I)
# MSX2 [17] = molecular target: MSX2 (Homo sapiens, UniProt P35548 130-214)
# ALX3 [18] = molecular target: ALX3 (Homo sapiens, UniProt O95076 139-225, L168V)
# MSX2 [19] = molecular target: MSX2 (Homo sapiens, UniProt P35548 130-214, F161Y)
# ALX3 [20] = molecular target: ALX3 (Homo sapiens, UniProt O95076 139-225, L168Q)
# ALX3 (Homo sapiens, UniProt O95076 139-225, L168Q), sequence (O95076 139-225 L168Q): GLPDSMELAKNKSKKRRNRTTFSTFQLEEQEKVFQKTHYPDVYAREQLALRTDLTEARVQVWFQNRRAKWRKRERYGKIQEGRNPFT
# ALX1 (Homo sapiens, UniProt Q15699 118-204, L144V), sequence (Q15699 118-204 L144V): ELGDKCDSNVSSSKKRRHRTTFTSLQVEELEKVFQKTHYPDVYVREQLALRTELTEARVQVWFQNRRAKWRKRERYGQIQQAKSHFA
# ALX4 (Homo sapiens, UniProt Q9H161 200-286, Q225E), sequence (Q9H161 200-286 Q225E): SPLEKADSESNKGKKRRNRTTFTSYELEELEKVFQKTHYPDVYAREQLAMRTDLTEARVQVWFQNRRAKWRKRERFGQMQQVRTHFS
# HESX1 (Homo sapiens, UniProt Q9UBX0 95-180), sequence (Q9UBX0 95-180): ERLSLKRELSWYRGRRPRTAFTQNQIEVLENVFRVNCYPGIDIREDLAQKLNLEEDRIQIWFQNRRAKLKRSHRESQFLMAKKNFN
# PROP1 (Homo sapiens, UniProt O75360 56-141, F88S), sequence (O75360 56-141 F88S): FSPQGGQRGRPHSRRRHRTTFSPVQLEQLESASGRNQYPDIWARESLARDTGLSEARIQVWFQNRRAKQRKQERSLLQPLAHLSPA
# ALX4 (Homo sapiens, UniProt Q9H161 200-286), sequence (Q9H161 200-286): as the sequence (Q9H161 200-286 Q225E) above, with E26Q counted along it
# ALX1 (Homo sapiens, UniProt Q15699 118-204), sequence (Q15699 118-204): as the sequence (Q15699 118-204 L144V) above, with V27L counted along it
# PROP1 (Homo sapiens, UniProt O75360 56-141), sequence (O75360 56-141): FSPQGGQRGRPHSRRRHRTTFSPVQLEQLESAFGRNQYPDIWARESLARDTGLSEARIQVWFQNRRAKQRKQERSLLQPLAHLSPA
# HESX1 (Homo sapiens, UniProt Q9UBX0 95-180, R165K), sequence (Q9UBX0 95-180 R165K): as the sequence (Q9UBX0 95-180) above, with R71K counted along it
# HESX1 (Homo sapiens, UniProt Q9UBX0 95-180, R109Q), sequence (Q9UBX0 95-180 R109Q): as the sequence (Q9UBX0 95-180) above, with R15Q counted along it
# PRRX1 (Homo sapiens, UniProt P54821 80-166, F113S), sequence (P54821 80-166 F113S): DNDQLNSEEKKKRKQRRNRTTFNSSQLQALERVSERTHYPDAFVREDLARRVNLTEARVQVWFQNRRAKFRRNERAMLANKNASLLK
# ALX1 (Homo sapiens, UniProt Q15699 118-204, L144R), sequence (Q15699 118-204 L144R): as the sequence (Q15699 118-204 L144V) above, with V27R counted along it
# PRRX1 (Homo sapiens, UniProt P54821 80-166), sequence (P54821 80-166): as the sequence (P54821 80-166 F113S) above, with S34F counted along it
# HESX1 (Homo sapiens, UniProt Q9UBX0 95-180, F115L), sequence (Q9UBX0 95-180 F115L): as the sequence (Q9UBX0 95-180) above, with F21L counted along it
# PROP1 (Homo sapiens, UniProt O75360 56-141, R99H), sequence (O75360 56-141 R99H): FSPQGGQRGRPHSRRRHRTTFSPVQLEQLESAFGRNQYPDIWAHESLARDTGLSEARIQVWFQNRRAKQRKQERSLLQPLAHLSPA
# HESX1 (Homo sapiens, UniProt Q9UBX0 95-180, P111T), sequence (Q9UBX0 95-180 P111T): as the sequence (Q9UBX0 95-180) above, with P17T counted along it
# ALX3 (Homo sapiens, UniProt O95076 139-225, L168V), sequence (O95076 139-225 L168V): as the sequence (O95076 139-225 L168Q) above, with Q30V counted along it
# MSX2 (Homo sapiens, UniProt P35548 130-214, F161Y), sequence (P35548 130-214 F161Y): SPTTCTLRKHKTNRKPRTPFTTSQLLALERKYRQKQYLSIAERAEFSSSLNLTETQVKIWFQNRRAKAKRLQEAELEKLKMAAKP
# MSX2 (Homo sapiens, UniProt P35548 130-214, R199I), sequence (P35548 130-214 R199I): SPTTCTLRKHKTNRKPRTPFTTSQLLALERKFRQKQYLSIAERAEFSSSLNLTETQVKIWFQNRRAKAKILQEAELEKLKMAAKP
# MSX2 (Homo sapiens, UniProt P35548 130-214), sequence (P35548 130-214): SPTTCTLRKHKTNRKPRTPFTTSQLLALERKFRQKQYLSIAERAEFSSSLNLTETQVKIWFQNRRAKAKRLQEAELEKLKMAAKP
sequence,measurement,setting,value
CGCGCGAG,binding signal,HESX1 [1],"6.55 upbm affinity estimate (log intensity, higher = more binding, comparable within an allelic series)"
same,binding signal,ALX4 [2],"8.39 upbm affinity estimate (log intensity, higher = more binding, comparable within an allelic series)"
same,binding signal,ALX4 [3],"8.37 upbm affinity estimate (log intensity, higher = more binding, comparable within an allelic series)"
same,binding signal,HESX1 [4],"6.52 upbm affinity estimate (log intensity, higher = more binding, comparable within an allelic series)"
same,binding signal,HESX1 [5],"6.5 upbm affinity estimate (log intensity, higher = more binding, comparable within an allelic series)"
same,binding signal,HESX1 [6],"6.55 upbm affinity estimate (log intensity, higher = more binding, comparable within an allelic series)"
same,binding signal,HESX1 [7],"6.44 upbm affinity estimate (log intensity, higher = more binding, comparable within an allelic series)"
AGCCGGTC,binding signal,HESX1 [1],"6.51 upbm affinity estimate (log intensity, higher = more binding, comparable within an allelic series)"
same,binding signal,HESX1 [4],"6.44 upbm affinity estimate (log intensity, higher = more binding, comparable within an allelic series)"
same,binding signal,HESX1 [5],"6.51 upbm affinity estimate (log intensity, higher = more binding, comparable within an allelic series)"
same,binding signal,HESX1 [6],"6.57 upbm affinity estimate (log intensity, higher = more binding, comparable within an allelic series)"
same,binding signal,HESX1 [7],"6.52 upbm affinity estimate (log intensity, higher = more binding, comparable within an allelic series)"
ACGGAAGG,binding signal,HESX1 [1],"6.5 upbm affinity estimate (log intensity, higher = more binding, comparable within an allelic series)"
same,binding signal,PRRX1 [8],"9.38 upbm affinity estimate (log intensity, higher = more binding, comparable within an allelic series)"
same,binding signal,HESX1 [4],"6.36 upbm affinity estimate (log intensity, higher = more binding, comparable within an allelic series)"
same,binding signal,ALX1 [9],"6.56 upbm affinity estimate (log intensity, higher = more binding, comparable within an allelic series)"
same,binding signal,ALX1 [10],"6.44 upbm affinity estimate (log intensity, higher = more binding, comparable within an allelic series)"
same,binding signal,HESX1 [5],"6.53 upbm affinity estimate (log intensity, higher = more binding, comparable within an allelic series)"
same,binding signal,HESX1 [6],"6.63 upbm affinity estimate (log intensity, higher = more binding, comparable within an allelic series)"
same,binding signal,HESX1 [7],"6.5 upbm affinity estimate (log intensity, higher = more binding, comparable within an allelic series)"
same,binding signal,ALX1 [11],"6.35 upbm affinity estimate (log intensity, higher = more binding, comparable within an allelic series)"
same,binding signal,PRRX1 [12],"9.17 upbm affinity estimate (log intensity, higher = more binding, comparable within an allelic series)"
CCGAGGCC,binding signal,HESX1 [1],"6.48 upbm affinity estimate (log intensity, higher = more binding, comparable within an allelic series)"
same,binding signal,HESX1 [4],"6.46 upbm affinity estimate (log intensity, higher = more binding, comparable within an allelic series)"
same,binding signal,PROP1 [13],"6.73 upbm affinity estimate (log intensity, higher = more binding, comparable within an allelic series)"
same,binding signal,HESX1 [5],"6.41 upbm affinity estimate (log intensity, higher = more binding, comparable within an allelic series)"
same,binding signal,PROP1 [14],"6.78 upbm affinity estimate (log intensity, higher = more binding, comparable within an allelic series)"
same,binding signal,HESX1 [6],"6.44 upbm affinity estimate (log intensity, higher = more binding, comparable within an allelic series)"
same,binding signal,PROP1 [15],"6.47 upbm affinity estimate (log intensity, higher = more binding, comparable within an allelic series)"
same,binding signal,HESX1 [7],"6.42 upbm affinity estimate (log intensity, higher = more binding, comparable within an allelic series)"
AGAGGACC,binding signal,HESX1 [1],"6.6 upbm affinity estimate (log intensity, higher = more binding, comparable within an allelic series)"
same,binding signal,HESX1 [4],"6.46 upbm affinity estimate (log intensity, higher = more binding, comparable within an allelic series)"
same,binding signal,HESX1 [5],"6.58 upbm affinity estimate (log intensity, higher = more binding, comparable within an allelic series)"
same,binding signal,HESX1 [6],"6.41 upbm affinity estimate (log intensity, higher = more binding, comparable within an allelic series)"
same,binding signal,HESX1 [7],"6.55 upbm affinity estimate (log intensity, higher = more binding, comparable within an allelic series)"
AATTATCA,binding signal,HESX1 [1],"11.4 upbm affinity estimate (log intensity, higher = more binding, comparable within an allelic series)"
same,binding signal,PRRX1 [8],"11.2 upbm affinity estimate (log intensity, higher = more binding, comparable within an allelic series)"
same,binding signal,HESX1 [4],"11.5 upbm affinity estimate (log intensity, higher = more binding, comparable within an allelic series)"
same,binding signal,MSX2 [16],"12.3 upbm affinity estimate (log intensity, higher = more binding, comparable within an allelic series)"
same,binding signal,ALX1 [9],"11.3 upbm affinity estimate (log intensity, higher = more binding, comparable within an allelic series)"
same,binding signal,ALX1 [10],"11.1 upbm affinity estimate (log intensity, higher = more binding, comparable within an allelic series)"
same,binding signal,MSX2 [17],"13.3 upbm affinity estimate (log intensity, higher = more binding, comparable within an allelic series)"
same,binding signal,PROP1 [13],"11 upbm affinity estimate (log intensity, higher = more binding, comparable within an allelic series)"
same,binding signal,HESX1 [5],"8.56 upbm affinity estimate (log intensity, higher = more binding, comparable within an allelic series)"
same,binding signal,PROP1 [14],"10.6 upbm affinity estimate (log intensity, higher = more binding, comparable within an allelic series)"
same,binding signal,HESX1 [6],"10.1 upbm affinity estimate (log intensity, higher = more binding, comparable within an allelic series)"
same,binding signal,ALX3 [18],"9.73 upbm affinity estimate (log intensity, higher = more binding, comparable within an allelic series)"
same,binding signal,PROP1 [15],"7.71 upbm affinity estimate (log intensity, higher = more binding, comparable within an allelic series)"
same,binding signal,MSX2 [19],"13 upbm affinity estimate (log intensity, higher = more binding, comparable within an allelic series)"
same,binding signal,HESX1 [7],"7.79 upbm affinity estimate (log intensity, higher = more binding, comparable within an allelic series)"
same,binding signal,ALX1 [11],"12 upbm affinity estimate (log intensity, higher = more binding, comparable within an allelic series)"
same,binding signal,PRRX1 [12],"13.3 upbm affinity estimate (log intensity, higher = more binding, comparable within an allelic series)"
CACGGCGG,binding signal,HESX1 [1],"6.53 upbm affinity estimate (log intensity, higher = more binding, comparable within an allelic series)"
same,binding signal,HESX1 [4],"6.43 upbm affinity estimate (log intensity, higher = more binding, comparable within an allelic series)"
same,binding signal,HESX1 [5],"6.49 upbm affinity estimate (log intensity, higher = more binding, comparable within an allelic series)"
same,binding signal,HESX1 [6],"6.56 upbm affinity estimate (log intensity, higher = more binding, comparable within an allelic series)"
same,binding signal,HESX1 [7],"6.49 upbm affinity estimate (log intensity, higher = more binding, comparable within an allelic series)"
TAAATTCA,binding signal,HESX1 [1],"7.34 upbm affinity estimate (log intensity, higher = more binding, comparable within an allelic series)"
same,binding signal,HESX1 [4],"7.46 upbm affinity estimate (log intensity, higher = more binding, comparable within an allelic series)"
AATGAGAG,binding signal,HESX1 [1],"7.5 upbm affinity estimate (log intensity, higher = more binding, comparable within an allelic series)"
same,binding signal,HESX1 [4],"7.55 upbm affinity estimate (log intensity, higher = more binding, comparable within an allelic series)"
ATTAAGGA,binding signal,HESX1 [1],"8.58 upbm affinity estimate (log intensity, higher = more binding, comparable within an allelic series)"
same,binding signal,HESX1 [4],"9.12 upbm affinity estimate (log intensity, higher = more binding, comparable within an allelic series)"
AATGTAAG,binding signal,HESX1 [1],"7.66 upbm affinity estimate (log intensity, higher = more binding, comparable within an allelic series)"
same,binding signal,HESX1 [4],"7.68 upbm affinity estimate (log intensity, higher = more binding, comparable within an allelic series)"
AATTGAGT,binding signal,HESX1 [1],"9.4 upbm affinity estimate (log intensity, higher = more binding, comparable within an allelic series)"
same,binding signal,HESX1 [4],"9.59 upbm affinity estimate (log intensity, higher = more binding, comparable within an allelic series)"
CAGGCCGG,binding signal,HESX1 [1],"6.44 upbm affinity estimate (log intensity, higher = more binding, comparable within an allelic series)"
same,binding signal,HESX1 [4],"6.33 upbm affinity estimate (log intensity, higher = more binding, comparable within an allelic series)"
same,binding signal,HESX1 [5],"6.48 upbm affinity estimate (log intensity, higher = more binding, comparable within an allelic series)"
same,binding signal,HESX1 [6],"6.33 upbm affinity estimate (log intensity, higher = more binding, comparable within an allelic series)"
same,binding signal,HESX1 [7],"6.4 upbm affinity estimate (log intensity, higher = more binding, comparable within an allelic series)"
AATTAACC,binding signal,HESX1 [1],"11.5 upbm affinity estimate (log intensity, higher = more binding, comparable within an allelic series)"
same,binding signal,ALX4 [2],"13.6 upbm affinity estimate (log intensity, higher = more binding, comparable within an allelic series)"
same,binding signal,PRRX1 [8],"11 upbm affinity estimate (log intensity, higher = more binding, comparable within an allelic series)"
same,binding signal,ALX4 [3],"12.7 upbm affinity estimate (log intensity, higher = more binding, comparable within an allelic series)"
same,binding signal,HESX1 [4],"11.5 upbm affinity estimate (log intensity, higher = more binding, comparable within an allelic series)"
same,binding signal,ALX1 [9],"11.3 upbm affinity estimate (log intensity, higher = more binding, comparable within an allelic series)"
same,binding signal,ALX1 [10],"11.2 upbm affinity estimate (log intensity, higher = more binding, comparable within an allelic series)"
same,binding signal,PROP1 [13],"11.1 upbm affinity estimate (log intensity, higher = more binding, comparable within an allelic series)"
same,binding signal,HESX1 [5],"8.77 upbm affinity estimate (log intensity, higher = more binding, comparable within an allelic series)"
same,binding signal,PROP1 [14],"10.7 upbm affinity estimate (log intensity, higher = more binding, comparable within an allelic series)"
same,binding signal,ALX3 [20],"10.3 upbm affinity estimate (log intensity, higher = more binding, comparable within an allelic series)"
same,binding signal,HESX1 [6],"10.3 upbm affinity estimate (log intensity, higher = more binding, comparable within an allelic series)"
same,binding signal,ALX3 [18],"9.89 upbm affinity estimate (log intensity, higher = more binding, comparable within an allelic series)"
same,binding signal,PROP1 [15],"7.52 upbm affinity estimate (log intensity, higher = more binding, comparable within an allelic series)"
same,binding signal,HESX1 [7],"7.7 upbm affinity estimate (log intensity, higher = more binding, comparable within an allelic series)"
same,binding signal,ALX1 [11],"12.1 upbm affinity estimate (log intensity, higher = more binding, comparable within an allelic series)"
same,binding signal,PRRX1 [12],"13.2 upbm affinity estimate (log intensity, higher = more binding, comparable within an allelic series)"
TAGCTTAA,binding signal,HESX1 [1],"7.4 upbm affinity estimate (log intensity, higher = more binding, comparable within an allelic series)"
same,binding signal,HESX1 [4],"7.51 upbm affinity estimate (log intensity, higher = more binding, comparable within an allelic series)"
CAATAATG,binding signal,HESX1 [1],"8.97 upbm affinity estimate (log intensity, higher = more binding, comparable within an allelic series)"
same,binding signal,HESX1 [4],"9.26 upbm affinity estimate (log intensity, higher = more binding, comparable within an allelic series)"
ATTATAGC,binding signal,HESX1 [1],"8.55 upbm affinity estimate (log intensity, higher = more binding, comparable within an allelic series)"
same,binding signal,HESX1 [4],"8.71 upbm affinity estimate (log intensity, higher = more binding, comparable within an allelic series)"
CACGGCTG,binding signal,HESX1 [1],"6.44 upbm affinity estimate (log intensity, higher = more binding, comparable within an allelic series)"
same,binding signal,ALX4 [2],"7.95 upbm affinity estimate (log intensity, higher = more binding, comparable within an allelic series)"
same,binding signal,ALX4 [3],"7.97 upbm affinity estimate (log intensity, higher = more binding, comparable within an allelic series)"
same,binding signal,HESX1 [4],"6.33 upbm affinity estimate (log intensity, higher = more binding, comparable within an allelic series)"
same,binding signal,ALX1 [9],"6.21 upbm affinity estimate (log intensity, higher = more binding, comparable within an allelic series)"
same,binding signal,ALX1 [10],"6.3 upbm affinity estimate (log intensity, higher = more binding, comparable within an allelic series)"
same,binding signal,HESX1 [5],"6.53 upbm affinity estimate (log intensity, higher = more binding, comparable within an allelic series)"
same,binding signal,HESX1 [6],"6.39 upbm affinity estimate (log intensity, higher = more binding, comparable within an allelic series)"
same,binding signal,HESX1 [7],"6.49 upbm affinity estimate (log intensity, higher = more binding, comparable within an allelic series)"
same,binding signal,ALX1 [11],"6.11 upbm affinity estimate (log intensity, higher = more binding, comparable within an allelic series)"
